HT1080NT lethal: kills 2HG-producing HT-1080-NT fibrosarcoma cells; actives 1.6% (n = 360,000); Potency, µM (highest dose often 46.1 µM), without a hit: at the top dose activity, negative = less viability, hits mostly cytotoxic; HT-1080-NT fibrosarcoma viability, CellTiter-Glo ATP luminescence, 48 h;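 note: NT is the 2HG producing partner of a matched IDH1 knockdown line; potency is the fitted concentration of half-maximal effect; 0% = DMSO-treated cells and -100% = media-only wells without cells; nearly all actives have a fitted effect of over 55% in size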
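Viability of the 2HG-overproducing fibrosarcoma line after 48 hours of compound exposure at 37 degrees C was determined by luminescence with CellTiter-Glo, and concentration-effect curves were then fitted and categorized.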
HT1080 IDH1KD tx: HT-1080 IDH1 knockdown cell toxicity (counter line); HT-1080 IDH1 knockdown viability, ATP luminescence, 48 h; Potency, µM (top dose mostly 46.1 µM), without a hit: at the highest dose activity, negative = toxicity, hits mostly cytotoxic; actives 2% (n = 360,000); AID 686971;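 note: potency is the fitted concentration of half-maximal effect; 0% = DMSO wells and -100% = cell-free medium wells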
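Viability of IDH1-knockdown HT-1080 fibrosarcoma cells was assessed by CellTiter-Glo after 48 h at 37 °C with titrated compound; concentration-effect curves were classified by fit quality and response size.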
DT40 TDP1 CPT: growth inhibition of DT40 Tdp1-/-;hTDP1 cells with camptothecin (screen for TDP1 inhibitors). actives 12% (n = 420,000). Potency, µM (highest dose often 46.2 µM), for the others: at the highest dose activity change, negative = growth inhibition, most hits filed as inhibitors. AID 686979. chicken DT40 Tdp1-/-;hTDP1 cells + 20 nM CPT, ATP luminescence, 48 h; note: potency is the fitted concentration of half-maximal effect; nearly all actives have a fitted effect of over 55% in size
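Chicken DT40 Tdp1-/- cells complemented with human TDP1, 400 cells/well, exposed to compounds plus 20 nM camptothecin for at least 48 h at 37 C; viability read as ATP content by CellTiter-Glo luminescence.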
TDP1 cell noCPT: qHTS for Inhibitors of human tyrosyl-DNA phosphodiesterase 1 (TDP1): qHTS in cells in absence of CPT; DT40 Tdp1-/- hTDP1 cells, no CPT, ATP luminescence, 48 h; Potency, µM (highest dose often 46.2 µM), for the others: at the top dose activity change, negative = growth inhibition, actives largely listed as inhibitors; actives 15% (n = 420,000); AID 686978, 2013; note: potency is the fitted concentration of half-maximal effect; nearly all actives have a fitted effect of over 55% in size
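Camptothecin absent (DMSO only). Human TDP1-complemented DT40 knockout cells, 400 cells/well, 37 °C for minimum 48 hr; ATP measured via CellTiter-Glo, 30 min dark incubation, luminescence.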
IL1B secr inh: inflammasome signaling inhibition, IL-1 beta readout | THP-1 LPS/ATP IL-1B secretion, AlphaLISA, 16 h; stronger effect = lower value | activity change, % at 57.5 µM | actives 4.7% (n = 360,000); in the data active = activity change below about -50%; inconclusive = mostly about -30% to -49%
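Secreted IL-1B measured by AlphaLISA bead assay after 16 h compound exposure of THP-1 cells; compounds (final up to 57.5 uM) added 1 h before LPS (250 ng/mL) and ATP (1.25 mM) stimulation; lower signal means less secretion.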
Active calls of the source: *; ? = inconclusive; / = no result shown; ! = not active in a repeat; [ ] = remark or other dose. Only some compounds are listed: those with a hit (about 19% of all), similar ones and a draw of the others. Unless noted, calls come from the whole dose curve; as a rule, active = well fitted curve in the direction sought with a large enough effect; inconclusive = small, poorly fitted or top-dose-only effect, or another doubt; inactive = no such curve, though single readings can be large; an effect the other way counts as inactive or inconclusive. Unless noted, % is set by controls: 0 for no effect and ±100 for the full control effect.

SMILES	HT1080NT lethal	HT1080 IDH1KD tx	DT40 TDP1 CPT	TDP1 cell noCPT	IL1B secr inh
COC(=O)C1=C(C)OC(N)=C(C#N)C1c1cc(OC)c(OCC(N)=O)cc1Cl (centres undefined)	7%	1%	?	?	20
O=C(Nc1ccc(F)c(Cl)c1)N1CCC2(CC1)Oc1ccccc1C(=O)N2Cc1ccccc1F	/	/	?	12µM*	/
COCCCNC(=O)C1CCC(Cn2c(=O)c3sccc3n(C)c2=O)CC1 (centres undefined)	/	/	-24%	-14%	/
O=C(Nc1ncc(Cc2cccc([N+](=O)[O-])c2)s1)c1ccco1	?	4.6µM*	-13%	?	10
Cc1ccc(NC(NC(=O)c2cccs2)C(Cl)(Cl)Cl)cc1C (centres undefined)	-23%	?	?	18µM*	?
CCc1cccc(NC(=O)COC(=O)c2cc([N+](=O)[O-])ccc2N2CCOCC2)c1	-3%	?	?	?	3
Cc1c(NC(=O)c2ccc(-c3cccc([N+](=O)[O-])c3)o2)c(=O)n(-c2ccccc2)n1C	-10%	-9%	-5%	-18%	-7
COc1ccc(-c2csc(NC(=O)c3ccc(OCC(=O)N4CCOCC4)c(OC)c3)n2)cc1OC	-9%	-15%	16µM*	15µM*	-94*
C(=N\Nc1ccccn1)/c1cccnc1	9%	4%	4%	0%	41
CCn1cc(CNCc2cn[nH]c2-c2cc3ccccc3o2)cn1	-7%	-14%	18µM*	23µM*	8
CCOCCCn1c(=S)[nH]c2cc(C(=O)N3CCN(c4ccccc4)CC3)ccc2c1=O	1%	6%	?	-12%	29
Cc1ccc(Cl)cc1N1CCN(C(=O)CCNS(=O)(=O)c2ccc3c(c2)CCN3C(=O)C2CC2)CC1	/	/	8.2µM*	23µM*	/
CCOC(=O)c1c(C)[nH]c(C)c1C(=O)CSc1nc(N)cc(=O)[nH]1	-2%	1%	-2%	-21%	2
Cc1nn(-c2ccccc2)c2c1C1(C(=O)N(C(C)C)c3ccccc31)C(C#N)=C(N)O2 (centres undefined)	-18%	-1%	9.2µM*	16µM*	1
CCSc1nnc(-c2cccc(S(=O)(=O)N(C)C)c2)n1-c1cc(OC)ccc1OC	9%	12%	14µM*	?	9
COC(=O)Oc1ccc(/C=N/NC(=O)CSCc2ccccc2Br)cc1OC	-5%	-30%	23µM*	15µM*	-19
CCc1nc2ccc(C(=O)N(C)Cc3ccccc3)cn2c1N(C)CCCc1ccccc1	?	?	?	13µM*	-26
O=C(COC(=O)c1cc(S(=O)(=O)N2CCCCC2)ccc1N1CCOCC1)NC1CCS(=O)(=O)C1 (centres undefined)	?	16%	5%	-2%	-4
COc1cc(OC)c(NC(=O)c2c(C)oc3ncnc(N4CCCCC4)c23)cc1Cl	/	/	-30%	-20%	/
COc1ccc(CSc2nnc(Cc3sc(-c4ccccc4)nc3-c3ccccc3)o2)cc1	9%	10%	?	?	-3
CC(CNC(=O)c1ccccc1Cl)NC(=O)c1ccccc1Cl (centres undefined)	17%	17%	5%	-24%	/
OC(c1ccccc1)c1nc(-c2csc3ccccc23)cs1 (centres undefined)	?	2%	?	-2%	69
Cc1cc(NC(=O)CN2CCC(n3nnc4cc(C(F)(F)F)ccc43)CC2)no1	2%	1%[9.24 µM]	?	?	-25
Cc1cccc(-c2nc3scc(CCNS(=O)(=O)c4ccc(F)cc4C)n3n2)c1	/	/	?	16µM*	/
CCOC(=O)c1c(NC(=O)CSc2ncnc3ccccc23)sc(C(C)=O)c1C	-4%	2%	8.2µM*	9.2µM*	33
SMILES	HT1080NT lethal	HT1080 IDH1KD tx	DT40 TDP1 CPT	TDP1 cell noCPT	IL1B secr inh
Cc1ccc(-c2ccc(CN3C(C)C(=O)N(Cc4cn(CC5CCCCC5)nn4)CCS3(=O)=O)cc2)cc1 (centres undefined)	?	?	16µM*	16µM*	?
Cc1ccc2onc(CC(=O)O)c2c1	-2%	12%	-8%	-6%	-1
O=C(O)c1ccccc1NC(=S)NC(=O)c1sc2ccccc2c1Cl	0%	0%	?	16µM*	3
COc1ccc(/C(N)=N/OC(=O)c2cccc([N+](=O)[O-])c2)cc1	12%	11%	?	?	21
CN(C)c1ccc(/C=C/c2ccnc3ccc(N)cc23)cc1	/	/	18µM*	?	/
COc1ccc(N(CC(C)C)S(=O)(=O)c2nnc(NC(=O)CC(C)C)s2)cc1	-4%	0%	3.7µM*	?	11
Cc1cc(NC(=O)c2ccc3c(c2)C(=O)N(c2cccc(C)c2C)C3=O)no1	6%	9%	-9%	-2%	9
O=C(CSC1=Nc2ccccc2N=C(c2ccc(F)cc2)C1)Nc1ccc(Cl)cc1	/	/	21µM*	26µM*	/
O=C(CN1CCC(n2nnc3cc(C(F)(F)F)ccc32)CC1)N1CCc2ccccc21	0%	5%	13µM*	10µM*	28
CCCC(=O)Nc1ccc(C(N)=O)cc1	16%	17%	28%	-14%	10
CC[N+](CC)(CC)CC(=O)Nc1c(C)cccc1C	6%	18%	18µM*!	14%	4
Cc1ccc(NC(=O)CN(C)C(=O)c2ccccc2Sc2ccccc2C#N)cc1	-2%	-10%	?	15µM*	-20
CCN(C(=O)c1cccc(S(=O)(=O)N(C)C)c1)C12CC3CC(CC(C3)C1)C2	-9%	-14%	13µM*	12µM*	-7
CCN(CC)c1ccc(/C=N/Nc2nn[nH]n2)cc1	-13%	0%	?	12µM*	8
CCCOC(=O)c1ccc(NC(=O)c2cc(OC)c(OC)c(OC)c2Br)cc1	-1%	-2%	?	?	39
